From PubChem BioAssay AID1578 (Sanford-Burnham Center for Chemical Genomics, 2009)
In all, about 290,000 compounds went through this assay and about 3,000 (1%) were called active. Cut-off read from the data, not from the text of the source: active = inhibition mostly above about 36% (no sharp cut-off); inactive = mostly below about 34%. Shown is part of a subset that was picked to be rich in actives.

Test: inhibition of NOD1-driven NF-kB reporter – cell-based, luminescence, uHTS, primary screen (AID 1578);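 note: HEK-293T reporter cells stimulated with the NOD1 agonist gamma-tri-DAP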
Settings: NOD1-driven NF-kB luciferase reporter cells, at 4 µM, active compounds read high

inhibition, inactive:
O=C(/C=C/c1cccc(O)c1)c1cccnc1 -20.2%, CC1CCN(C(=O)c2ccccc2NC(=O)c2cccc(S(=O)(=O)N3CCOCC3)c2)CC1 -2.3%, Cc1ccc(C(=O)NS(=O)(=O)c2ccccc2)cc1 -46.6%, CCCCCCCN(C(=O)CCl)c1ccccc1C 27.2%, Cc1ccc(N/N=C(/Sc2nnnn2-c2ccccc2)C(=O)c2ccccc2)cc1 -42.4%, O=C(CSc1ncccc1C(=O)O)NC12CC3CC(CC(C3)C1)C2 -37.8%, O=C(Oc1ccccc1C(=O)Nc1ccccc1)c1ccc(Br)c([N+](=O)[O-])c1 -30.7%, COc1ccc(OCC(O)CNC2CCCC2)cc1 (stereo unspecified) 5.8%, Oc1c(Cl)cc(Cl)c2c1NCCC2 -5.4%, CC[n+]1ccc(/C=C/c2c[nH]c3ccccc23)cc1 3.8%, CSCCC(NC(=O)OCc1ccccc1)C(=O)NCc1cccnc1 (stereo unspecified) -10.2%, O=C(O)c1ccc(-n2cc(-c3cc4ccccc4oc3=O)[nH]c2=S)cc1 -7.2%, O=C(COc1ccccc1)Nc1ccc(Cl)c(-c2nc3ncccc3o2)c1 -25.6%, O=C(C1=NN[C@@H]2C(=O)N(c3ccccc3C(F)(F)F)C(=O)[C@H]12)c1ccc2ccccc2n1 -11.3%, Cc1ccc(N2C(=O)c3n[nH]c(C)c3C2c2cccnc2)cc1 (stereo unspecified) -28.2%, CCN(CC)c1ccc(C(=O)NC(=S)N2CCN(Cc3ccc4c(c3)OCO4)CC2)cc1 -0.4%, Cc1cccc(C(=O)Nc2sc3c(c2C(=O)O)CCC3)c1 -0.7%, Cc1ccc(S(=O)(=O)N(C)C)cc1NC(=O)C1CCCC1 18.4%, CCOC(=O)Cc1csc(NC(=O)CSc2ncnc3c2cnn3-c2ccccc2Cl)n1 -4.7%, O=C(COC(=O)C12CC3CC(CC(C3)C1)C2)Nc1ccccc1F -23.3%, Cc1nc2c(c(C)nn2-c2ccccc2)c(C)c1Cl 6.2%, COc1ccc(C(=O)CC(=O)Nc2ccc([N+](=O)[O-])cc2)cc1 -14.5%, Brc1ccc(C=Nc2ccc3c(c2)OCCOCCOCCO3)s1 -40.4%, CC(=O)Nc1c(C(=O)O)oc2ccc(Cl)cc12 2.5%, COc1ccc(-c2nnn(CC(=O)c3ccccc3)n2)cc1OC -8.9%, CCOc1ccc(CN(C)C(=O)c2ccc3ccccc3n2)cc1 -22.9%, COc1ccc(C2/C(=C(/O)c3ccccc3)C(=O)C(=O)N2C)cc1 (stereo unspecified) -38.6%, CN(Cc1ccc2nonc2c1)Cc1nc(Cc2cccc(F)c2)no1 -14.8%, COc1ccc(/C=C2\SC(=O)N(CCNC(=O)Cc3coc4cc(C)ccc34)C2=O)cc1OC -2.7%, CN(C)S(=O)(=O)N1CCC(Oc2cccc(C(=O)NC3CCOC3)c2)CC1 (stereo unspecified) -17.9%, Cc1ccc(C(=O)Cn2c(C)cc(C)c(C#N)c2=O)cc1 -3.5%, COc1ccc(N=C2SC(C(=O)Nc3ccc(OC)cc3)CC(=O)N2CCN2CCOCC2)cc1 (stereo unspecified) -18.8%, COc1ccc(CNc2ccc(S(N)(=O)=O)cc2)cc1 2.2%, Cc1ccc(CNC(=O)C2CCCN(c3cnccn3)C2)cc1 (stereo unspecified) -5.5%, CN1CCN(c2nc3ccccc3nc2C(C#N)C(=O)OC2CCCCC2)CC1 (stereo unspecified) 11.4%, N/N=c1\sc2ccccc2n1-c1ccccc1 2.6%, CCOC(=O)C1=C(N)Oc2cc(O)ccc2C1c1cccc([N+](=O)[O-])c1 (stereo unspecified) 41.2%, CCOC(=O)CSc1ccc2nnc(-c3ccccc3)n2n1 -21.3%, COc1ccc(CN2CCCC(C(=O)c3ccc(Cl)cc3)C2)cc1Cn1cccn1 (stereo unspecified) -12.4%, Cc1ccc(CNC(=O)/C=C/c2ccc(Br)o2)cc1 -7.4%, CCOc1ccc(-c2c(C)sc3nc[nH]c(=O)c23)cc1 -20.6%, COC(=O)COc1cccc2c(=O)n(CC(=O)NCCc3ccccc3)ccc12 -38.1%, CCOC(=O)C1CCN(CCC(=O)Nc2ccc(C)cc2)CC1 -32.1%, CCOC(=O)CC1C(=O)NCCN1C(=O)COc1ccc(C(C)(C)C)cc1 (stereo unspecified) -17.7%, CC(/C=C/c1ccccc1)=N\NC(=O)c1ccncc1 0.4%, O=C(N/N=C/c1ccc(-c2cccc(C(F)(F)F)c2)o1)c1ccccc1Br 13.2%, COC(=O)c1sc(SC)c(S(=O)(=O)C(C)C)c1N/N=C(\C#N)S(=O)(=O)c1ccccn1 -7.4%, COc1cc(S(=O)(=O)n2nc(C)cc2C)ccc1Cl -30.9%, CC(C)=CCN1CCN(C/C(Cl)=C/c2ccccc2)CC1CCO (stereo unspecified) 1.6%, CN(C)C(=O)Nc1ccccc1CC[N+](=O)[O-] -28.5%, CCOc1ccccc1NC(=O)c1ccc(CN2CCc3ccccc3C2)cc1 25.2%, CC(=O)Nc1cc2ccccc2oc1=O -32.2%, CN(C[C@H](CC1CCCCC1)N(C[C@H](Cc1ccccc1)N(CCc1ccccc1)N=O)N=O)N=O -18.5%, C=C(C)CN(CC)C(=O)CC1C(=O)NCCN1CC(C)(C)C (stereo unspecified) -7.4%, COc1cc(-c2nnc(SCC(=O)N(Cc3ccccc3)C(C)(C)C)o2)cc(OC)c1OC 10.5%, Cc1cc(C)c2c(N)c(C(=O)Nc3nccs3)sc2n1 34.4%, COP(=O)(OC)C(Nc1ccc([N+](=O)[O-])cc1)c1ccccc1 (stereo unspecified) -11.2%, CN1CCN(C(=O)CCC(=O)O)CC1 -14.8%, Cc1ccc(N(CC(=O)Nc2ccc3c(c2)OCCO3)S(C)(=O)=O)cc1 -32.2%, O=C(NCc1nc(-c2ccc(C(F)(F)F)cc2)no1)Nc1ccc(F)cc1F 3.8%, COc1ccc(-n2c(C)c3c(OC)cccc(=O)c3c2C)cc1 16.3%, COc1cccc(CNS(=O)(=O)c2ccc3c(c2)CC(C)N3C(=O)C2CC2)c1 (stereo unspecified) 11.6%, c1ccc(-c2noc(-c3cccnc3)n2)nc1 -11.3%, O=C(N/N=C/c1ccc(Cl)cc1Cl)C(=O)NC1CC1 -3.9%, CCOC(=O)c1[nH]cnc1C(=O)Nc1cccc(OC)c1 -3.5%, O=C(O)CN1C(=O)CSc2ccccc21 14.5%, O=S(=O)(Nc1cccc(-c2cn3cccnc3n2)c1)c1ccccc1 36.4%, COc1ccc(/C=C/c2ccc3cccc(O)c3n2)c(OC)c1OC 16.5%, COc1ccc(S(=O)(=O)NNC(=O)C2CC(c3cccnc3)=NO2)cc1 (stereo unspecified) -24.9%, CCCCNC(=S)N(C)/N=C/c1ccccc1F 12.5%, CC(C)(C)NC(=S)N/N=C/c1cccnc1 -10.2%, Cc1ccsc1C(=O)NNC(=O)C1CC=CCC1C(=O)O (stereo unspecified) -25.2%, CSc1ccc(C(=O)C2CCCN(S(=O)(=O)c3c(C)noc3C)C2)cc1 (stereo unspecified) -19.9%, CCCC(C)NC(=O)c1cc(Cl)ccc1OC (stereo unspecified) -0.3%, C=CCN(CC=C)C(=O)c1cccc(OC2CCN(S(=O)(=O)N(C)C)CC2)c1 8.4%, CCC(=O)NC(C)C(c1cccs1)N1CCN(Cc2ccccc2)CC1 (stereo unspecified) -18.4%, CCOC(=O)c1sc(NC(=O)C(C)Sc2nnc(N)s2)nc1C (stereo unspecified) -12.9%, CC(=O)Nc1nc(C)c(-c2csc(Nc3cccc(C(C)=O)c3)n2)s1 3.5%, COc1ccc(-c2csc(NC(=S)NC(=O)c3ccc(S(=O)(=O)N(C)C)cc3)n2)cc1OC -1.9%, Clc1ccc(C2Nc3ccccc3-n3cccc32)cc1 (stereo unspecified) -20.2%

inhibition, active:
Cc1ccsc1C(=O)NNC(=O)C1C2C=CC(C2)C1C(=O)O (stereo unspecified) 72.2%, COc1ccc(-c2cn[nH]c2-c2ccc(OCc3ccc([N+](=O)[O-])cc3)cc2O)cc1 91.5%, COC(=O)NC(=C(Cl)Cl)S(=O)(=O)c1ccccc1 74.9%, Cc1cccc2sc(NNC(=O)c3cc(-c4cccs4)nc4ccccc34)nc12 86.7%, Cc1cc(SCC(=O)c2cccs2)n2nc(C)c(-c3ccc(Cl)cc3)c2n1 79.4%, CCOC(=O)N1CCc2c(sc(NC(=O)c3ccc(Cl)s3)c2C(N)=O)C1 85.3%, c1ccc(-c2cccc(-c3ccccn3)n2)nc1 90.2%, NCCN1C(=O)S/C(=C\c2ccc3c(c2)OCO3)C1=O 27.3%, CCCCN1C=CC(=C2C(=O)c3ccccc3C2=O)C=C1 95.3%, CC(=O)c1ccc(Oc2ccc(C(=O)c3ccc(C)c(C)c3)cc2[N+](=O)[O-])cc1 69.6%, CS(=O)(=O)c1ccc(C(=O)NCCN2C(=O)S/C(=C\c3cccnc3)C2=O)cc1[N+](=O)[O-] 93.4%, COc1cc(C(=O)NCCCc2nc3ccccc3n2Cc2cc(C)ccc2C)cc(OC)c1OC 68.1%, CCCCCCCCCCCC(=O)NC(C(=O)O)C(O)c1ccccc1 (stereo unspecified) 55.2%, CCN1C(=O)/C(=C\N(C(C)=O)c2ccccc2)OC1=S 55.5%, Cc1ccc(C2CC(c3cccs3)=NN2C(=O)CCl)cc1 (stereo unspecified) 95.3%, O=C(/C=C/c1ccc(OCCCF)cc1)Nc1ccnc(-c2ccncc2)n1 89.5%
